# Shown is part of a subset that was picked to be rich in the strongest signals.
# Tests used:
# Test in all cases: glycan array binding signal (z-score within array); higher = stronger binding
# Details in all cases: glycan notation: IUPAC condensed, linker removed
# Fuc(a1-2)Gal = target: Fuc(a1-2)Gal
# Summary of the method: (§1)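 Glycan array data came from 3228 arrays in the Consortium for Functional Glycomics database, and only arrays with an available protein sequence were kept. Glycan names were put into IUPAC-condensed notation, and columns mapping to the same glycan were averaged. The binding signal is a within-array Z-score, averaged across arrays of one protein sequence run at different concentrations or buffers and across linkers. A negative Z-score can be read as non-binding.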
# [1] = target: Fuc(a1-2)Gal(b1-4)GlcNAc(b1-3)[Fuc(a1-2)Gal(b1-4)GlcNAc(b1-6)]GalNAc
# Summary of the method: as §1
# [2] = target: Fuc(a1-2)Gal(b1-4)[Fuc(a1-3)]GlcNAc(b1-3)GalNAc
# Summary of the method: as §1
# [3] = target: Fuc(a1-2)[Gal(a1-3)]Gal(b1-3)GlcNAc(b1-2)Man(a1-3)[Fuc(a1-2)[Gal(a1-3)]Gal(b1-3)GlcNAc(b1-2)Man(a1-6)]Man(b1-4)GlcNAc(b1-4)[Fuc(a1-6)]GlcNAc
# Summary of the method: as §1
# [4] = target: Fuc(a1-2)[GalNAc(a1-3)]Gal(b1-3)GalNAc(a1-3)[Fuc(a1-2)]Gal(b1-4)GlcNAc
# Summary of the method: as §1
# [5] = target: Fuc(a1-3)[Gal(b1-4)]GlcNAc(b1-4)Gal(b1-4)[Fuc(a1-3)]GlcNAc(b1-4)Gal(b1-4)[Fuc(a1-3)]GlcNAc
# Summary of the method: as §1
# [6] = target: Gal(a1-4)Gal(b1-3)GlcNAc(b1-2)Man(a1-3)[Gal(a1-4)Gal(b1-3)GlcNAc(b1-2)Man(a1-6)]Man(b1-4)GlcNAc(b1-4)GlcNAc
# Summary of the method: as §1
# Gal(a1-4)Gal(b1-4)Glc = target: Gal(a1-4)Gal(b1-4)Glc
# Summary of the method: as §1
# [7] = target: Gal(a1-4)Gal(b1-4)GlcNAc(b1-2)Man(a1-3)[Gal(a1-4)Gal(b1-4)GlcNAc(b1-2)Man(a1-6)]Man(b1-4)GlcNAc(b1-4)GlcNAc
# Summary of the method: as §1
# [8] = target: Gal(b1-3)[Fuc(a1-4)]GlcNAc(b1-2)Man(a1-3)[Gal(b1-3)[Fuc(a1-4)]GlcNAc(b1-2)Man(a1-6)]Man(b1-4)GlcNAc(b1-4)[Fuc(a1-6)]GlcNAc
# Summary of the method: as §1
# [9] = target: Gal(b1-3)[Fuc(a1-4)]GlcNAc(b1-3)Gal(b1-4)GlcNAc
# Summary of the method: as §1
# Gal(b1-4)Gal = target: Gal(b1-4)Gal
# Summary of the method: as §1
# [10] = target: Gal(b1-4)GlcNAc(b1-2)[Gal(b1-4)GlcNAc(b1-4)]Man(a1-3)[Gal(b1-4)GlcNAc(b1-2)[Gal(b1-4)GlcNAc(b1-6)]Man(a1-6)]Man(b1-4)GlcNAc(b1-4)GlcNAc
# Summary of the method: as §1
# [11] = target: Gal(b1-4)GlcNAc(b1-3)[Gal(b1-4)GlcNAc(b1-6)]Gal(b1-4)GlcNAc
# Summary of the method: as §1
# [12] = target: GalNAc(a1-3)Fuc(a1-2)Gal(b1-4)GlcNAc(b1-3)[GalNAc(a1-3)Fuc(a1-2)Gal(b1-4)GlcNAc(b1-6)]GalNAc
# Summary of the method: as §1
# GalNAc(a1-3)GalNAc = target: GalNAc(a1-3)GalNAc
# Summary of the method: as §1
# GalNAc(b1-3)Gal = target: GalNAc(b1-3)Gal
# Summary of the method: as §1
# [13] = target: Glc(a1-4)Glc(a1-4)Glc(a1-4)Glc
# Summary of the method: as §1
# [14] = target: Glc(a1-6)Glc(a1-6)Glc(a1-6)Glc
# Summary of the method: as §1
# [15] = target: GlcNAc(a1-4)Gal(b1-4)GlcNAc(b1-3)Gal(b1-4)Glc
# Summary of the method: as §1
# [16] = target: GlcNAc(a1-4)Gal(b1-4)GlcNAc(b1-3)Gal(b1-4)GlcNAc
# Summary of the method: as §1
# [17] = target: GlcNAc(a1-4)Gal(b1-4)GlcNAc(b1-3)Gal(b1-4)[Fuc(a1-3)]GlcNAc(b1-3)Gal(b1-4)[Fuc(a1-3)]GlcNAc
# Summary of the method: as §1
# [18] = target: GlcNAc(b1-2)Gal(b1-3)GalNAc
# Summary of the method: as §1
# [19] = target: GlcNAc(b1-2)Man(a1-3)[GlcNAc(b1-2)Man(a1-6)]Man(b1-4)GlcNAc(b1-4)GlcNAc
# Summary of the method: as §1
# [20] = target: GlcNAc(b1-2)[GlcNAc(b1-4)]Man(a1-3)[GlcNAc(b1-2)Man(a1-6)]Man(b1-4)GlcNAc(b1-4)GlcNAc
# Summary of the method: as §1
# GlcNAc(b1-3)Gal(b1-4)Glc = target: GlcNAc(b1-3)Gal(b1-4)Glc
# Summary of the method: as §1
# GlcNAc(b1-3)GalNAc = target: GlcNAc(b1-3)GalNAc
# Summary of the method: as §1
# [21] = target: GlcNAc(b1-4)GlcNAc(b1-4)GlcNAc(b1-4)GlcNAc(b1-4)GlcNAc(b1-4)GlcNAc
# Summary of the method: as §1
# Man(a1-2)Man(a1-3)Man = target: Man(a1-2)Man(a1-3)Man
# Summary of the method: as §1
# [22] = target: Man(a1-2)Man(a1-3)[Man(a1-6)]Man(a1-6)[Man(a1-2)Man(a1-3)]Man(b1-4)GlcNAc(b1-4)GlcNAc
# Summary of the method: as §1
binder,measurement,setting,value
"RetS (Pseudomonas aeruginosa), Q9HUV7 (protein) MVRLRIAIGLLVSFLLLLLGPMSPAVADDAGVSSVPLQTTATTPSANQNWRLLRDESAQLRIADVLQRKEQFRPLAKRSFIFPASPQAVWLQVQLPAQKVPSWLWIFAPRVQYLDYYLVQDGQLVRDQHTGESRPFQERPLPSRSYLFSLPVDGKPMTLYVRMTSNHPLMAWFDQIDEAGLVGLEKPAYAFGMLLGGMLLLLMYNLIRFAYSRSASSLWLAAVHAALAVCAAANLGLVAFWLPGLKFNQSLTADLGALGAAVSLLWFACSFFRGTAESRLNRLLQGEALLILAVGAIIAFTQQLWFSWLIYLLVILSSLSVPLIAAWHWYRGYQPARLIVAGMIVFNAGFMVFLPVLFGTKQLDPGWLVLGVFSFATLAGLVLSVSLTERQRLIQQLNLQQRTSEAAHTAELQTKAEFLAKISHEIRTPMNGVLGMTELLLGTPLSAKQRDYVQTIHSAGNELLTLINEILDISKLESGQIELDEVQFDLNALIEDCLDIFRVKAEQQRIELISFTQPQVPRVIGGDPTRLRQVVLSLLDNAFKQTEEGEILLVVALDDQGETPRLRIAVQDSGHPFDAKEREALLTAELHSGDFLSASKLGSHLGLIIARQLVRLMGGEFGIQSGSSQGTTLSLTLPLDPQQLENPTADLDGPLQGARLLVVDDNETCRKVLVQQCSGWGLNVSAVSSGKEALAQLRTKAHLREYFDVVLLDQDMPGMTGMQLAAKIKEDPNLNHDILLIMLTGISNAPSKIIARNAGIKRILAKPVAGYTLKATLADELAQRGVSGVTNYLQPAKEAQAPSLPSDFRILVAEDNSISTKVIRGMLNKLNLQPDTASNGQEALSAMKATQYDLVLMDCEMPVLDGFSATEQLRAWEAHEQRPHTPVVALTAHILSEHKERARLVGMDGHMAKPVELSQLRELIAYWVGERDRRRQGDALPS",glycan array binding signal (z-score),Fuc(a1-2)Gal,1.84
same,glycan array binding signal (z-score),[1],0.163
same,glycan array binding signal (z-score),[2],1.16
same,glycan array binding signal (z-score),[3],2.79
same,glycan array binding signal (z-score),[4],0.731
same,glycan array binding signal (z-score),[5],-0.414
same,glycan array binding signal (z-score),[6],5.23
same,glycan array binding signal (z-score),Gal(a1-4)Gal(b1-4)Glc,-0.16
same,glycan array binding signal (z-score),[7],3.05
same,glycan array binding signal (z-score),[8],-0.397
same,glycan array binding signal (z-score),[9],0.071
same,glycan array binding signal (z-score),Gal(b1-4)Gal,3.18
same,glycan array binding signal (z-score),[10],0.39
same,glycan array binding signal (z-score),[11],-1.17
same,glycan array binding signal (z-score),[12],1.02
same,glycan array binding signal (z-score),GalNAc(a1-3)GalNAc,-0.917
same,glycan array binding signal (z-score),GalNAc(b1-3)Gal,-0.593
same,glycan array binding signal (z-score),[13],-0.095
same,glycan array binding signal (z-score),[14],-0.394
same,glycan array binding signal (z-score),[15],0.236
same,glycan array binding signal (z-score),[16],6.62
same,glycan array binding signal (z-score),[17],4.27
same,glycan array binding signal (z-score),[18],-0.622
same,glycan array binding signal (z-score),[19],0.152
same,glycan array binding signal (z-score),[20],-0.599
same,glycan array binding signal (z-score),GlcNAc(b1-3)Gal(b1-4)Glc,2.75
same,glycan array binding signal (z-score),GlcNAc(b1-3)GalNAc,-0.143
same,glycan array binding signal (z-score),[21],0.22
same,glycan array binding signal (z-score),Man(a1-2)Man(a1-3)Man,-1.17
same,glycan array binding signal (z-score),[22],0.409

# Source: the supplement of paper PMC8728848
